Experimental findings from ChEMBL document CHEMBL3988442, “University of Dundee, Small-Polar-MMV Screening Library” (2021) are described below.

In assay [1] the target is T1, Aspartate--tRNA(Asp/Asn) ligase (Mycobacterium tuberculosis (strain ATCC 25618 / H37Rv)) (UniProt P9WFW3). Note: in the data most compounds retested in dose-response had high values.
T1 sequence (whole entry): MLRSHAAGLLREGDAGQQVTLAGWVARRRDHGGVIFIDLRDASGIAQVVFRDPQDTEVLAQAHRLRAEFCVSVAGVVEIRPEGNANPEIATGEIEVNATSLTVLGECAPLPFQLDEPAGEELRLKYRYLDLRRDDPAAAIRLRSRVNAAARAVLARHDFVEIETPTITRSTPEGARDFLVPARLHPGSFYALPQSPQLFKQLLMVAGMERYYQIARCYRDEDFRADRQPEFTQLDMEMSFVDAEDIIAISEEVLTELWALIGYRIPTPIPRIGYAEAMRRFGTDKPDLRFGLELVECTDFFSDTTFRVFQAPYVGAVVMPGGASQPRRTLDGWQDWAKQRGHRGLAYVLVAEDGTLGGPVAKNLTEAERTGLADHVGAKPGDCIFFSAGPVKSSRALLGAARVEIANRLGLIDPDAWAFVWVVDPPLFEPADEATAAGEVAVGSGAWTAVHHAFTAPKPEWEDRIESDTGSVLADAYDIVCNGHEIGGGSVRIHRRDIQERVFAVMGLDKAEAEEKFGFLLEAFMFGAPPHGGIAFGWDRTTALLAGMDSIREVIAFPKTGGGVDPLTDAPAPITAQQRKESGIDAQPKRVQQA
Briefly: Assay for Asp RNA synthetase-1 from Mycobacterium tuberculosis. In kind it is functional. Details: scale not given: direction of the effect not stated beside the values. The following applies: 30 µM.

Assay [2] addresses Shiga toxin 2 (Escherichia coli O157:H7) (UniProt P09385+P09386). Briefly: E. coli 0.157:H7 Shiga Toxin SOP - stx2 screening assay. The class given is functional. Details: scale not given: direction of the effect not stated beside the values. The following applies: 30 µM.

Take `COCC1CN(Cc2cc(C)on2)Cc2cn(C)nc21` (centres undefined): the Percent Effect was 1.83% in assay [1] and -2.41% in assay [2].
For `CN(C)CC1CN(C(=O)NCc2ccccc2)Cc2nccn2C1` (centres undefined), the Percent Effect is -0.114% in assay [1] and -2.62% in assay [2].
As to `c1ccc2oc(CCCN3CCCC3Cn3cncn3)nc2c1` (centres undefined), the Percent Effect in assay [1] was -1.22%; in assay [2] it was 7.93%.
For `CCc1nc2n(n1)CC(NCC(=O)Nc1nccs1)CC2` (centres undefined) the same measures were -2.71% and 2.48%.
The corresponding values for `CCSCC(C)NCc1nncn1C1CCCCC1` (centres undefined) are 1.39% and 13.1%.
Take `O=C(c1ccc(F)cc1)N1CCN2C[C@H](OCc3ccccn3)C[C@H]2C1`: the Percent Effect in assay [1] was -1.3%; in assay [2], 10.7%.
The corresponding values for `CN(C)C(=O)c1ccc(CNC(=O)NCCN(C)C2CCCC2)cc1` are 1.57% and 14.3%.
The corresponding values for `O=C(c1ccsc1)N1CCCC(c2cc(C(F)(F)F)[nH]n2)C1` (centres undefined) are 7.19% and 28%.
On to `CCc1nc(CN2CCCC(NCc3cc(C)no3)C2)no1` (centres undefined), for which the Percent Effect in assay [1] was found to be 3.46%; in assay [2], 9.82%.
For `COC(=O)c1ccc(N2CCN(CCC#N)C(C)C2)cc1` (centres undefined) the same measures were 2.13% and 37.7%.
On to `COc1ccc(CN2C[C@H]3CN(c4ccsc4)C(=O)[C@H]3C2)cc1`, for which the Percent Effect in assay [1] was 4.05%; in assay [2] it was -26.4%.
Regarding `CC(C)c1nn(CC(=O)N2CCCCC2)c(=O)c2c1cnn2C(C)(C)C`, the Percent Effect in assay [1] is -5.41%; in assay [2], 2.7%.
`CCCc1nc(CN2CCOC(Cn3cncn3)C2)no1` (centres undefined): the results for the Percent Effect in assay [1] and in assay [2] were 0.917% and -23.1%, respectively.
For `Cc1oc(-c2nc(C#N)c(N(C)C)o2)cc1S(=O)(=O)N1CCCC1` the same measures were 0.145% and -18.1%.
Turning to `CC(NC(N)=O)C(=O)N(C)CCCc1cc(-c2ccccc2)no1` (centres undefined), the Percent Effect amounted to 3.41% in assay [1] and 22.8% in assay [2].
For `O=C(Cn1cc(I)cn1)Nc1cccnc1`, the Percent Effect in assay [1] was 1.95%; in assay [2], -36.6%.
Consider `CC(C)Oc1ncccc1CNC(=O)c1cc[nH]n1`, for which the Percent Effect is -1.4% in assay [1] and 18.4% in assay [2].
